Our source for the inhibition values is ChEMBL document CHEMBL1961873, “Compounds: GSK PKIS; Assays: Nanosyn kinase panel” (2012).

The structures appear in SMILES notation.

Assay [1] has as its target RAC-alpha serine/threonine-protein kinase (Homo sapiens) (UniProt P31749). As to conditions: at 0.1 µM.
The target is the same in assay [2]. As to conditions: at 1 µM.
The target in assay [3] is RAC-beta serine/threonine-protein kinase (Homo sapiens) (UniProt P31751). To be noted: at 0.1 µM.
The target is the same in assay [4]. To be noted: at 1 µM.
Assay [5] addresses RAC-gamma serine/threonine-protein kinase (Homo sapiens) (UniProt Q9Y243). As to conditions: at 0.1 µM.
Assay [6] has the same target. As to conditions: at 1 µM.
The target of assay [7] is G protein-coupled receptor kinase 6 (Homo sapiens) (UniProt P43250). To be noted: at 0.1 µM.
Assay [8] shares this target. As to conditions: at 1 µM.
Assay [9] concerns the target T1, Rhodopsin kinase GRK7 (Homo sapiens) (UniProt Q8WTQ7).
T1 sequence (whole entry): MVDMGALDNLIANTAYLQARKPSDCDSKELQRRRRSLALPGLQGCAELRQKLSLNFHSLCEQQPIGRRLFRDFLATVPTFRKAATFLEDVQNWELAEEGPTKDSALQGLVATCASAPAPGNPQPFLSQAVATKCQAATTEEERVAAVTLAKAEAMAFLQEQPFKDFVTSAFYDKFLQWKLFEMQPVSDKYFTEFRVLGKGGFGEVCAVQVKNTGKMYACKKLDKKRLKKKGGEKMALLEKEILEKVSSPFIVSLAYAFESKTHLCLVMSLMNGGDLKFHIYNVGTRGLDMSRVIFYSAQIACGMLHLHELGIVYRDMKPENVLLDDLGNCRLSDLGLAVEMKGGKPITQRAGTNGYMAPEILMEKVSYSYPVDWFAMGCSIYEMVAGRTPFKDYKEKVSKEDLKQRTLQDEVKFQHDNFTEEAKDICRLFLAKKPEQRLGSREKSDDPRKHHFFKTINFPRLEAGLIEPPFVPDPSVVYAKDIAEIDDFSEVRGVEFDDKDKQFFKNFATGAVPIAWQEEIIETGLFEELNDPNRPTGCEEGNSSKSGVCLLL
To be noted: at 0.1 µM.

Assay [10] concerns the target T1, Rhodopsin kinase GRK7 (Homo sapiens). As to conditions: at 1 µM.
For assay [11], the target named is Serine/threonine-protein kinase MRCK alpha (Homo sapiens) (UniProt Q5VT25). As to conditions: at 0.1 µM.
Chain of Serine/threonine-protein kinase MRCK alpha (Homo sapiens) (Q5VT25 whole entry): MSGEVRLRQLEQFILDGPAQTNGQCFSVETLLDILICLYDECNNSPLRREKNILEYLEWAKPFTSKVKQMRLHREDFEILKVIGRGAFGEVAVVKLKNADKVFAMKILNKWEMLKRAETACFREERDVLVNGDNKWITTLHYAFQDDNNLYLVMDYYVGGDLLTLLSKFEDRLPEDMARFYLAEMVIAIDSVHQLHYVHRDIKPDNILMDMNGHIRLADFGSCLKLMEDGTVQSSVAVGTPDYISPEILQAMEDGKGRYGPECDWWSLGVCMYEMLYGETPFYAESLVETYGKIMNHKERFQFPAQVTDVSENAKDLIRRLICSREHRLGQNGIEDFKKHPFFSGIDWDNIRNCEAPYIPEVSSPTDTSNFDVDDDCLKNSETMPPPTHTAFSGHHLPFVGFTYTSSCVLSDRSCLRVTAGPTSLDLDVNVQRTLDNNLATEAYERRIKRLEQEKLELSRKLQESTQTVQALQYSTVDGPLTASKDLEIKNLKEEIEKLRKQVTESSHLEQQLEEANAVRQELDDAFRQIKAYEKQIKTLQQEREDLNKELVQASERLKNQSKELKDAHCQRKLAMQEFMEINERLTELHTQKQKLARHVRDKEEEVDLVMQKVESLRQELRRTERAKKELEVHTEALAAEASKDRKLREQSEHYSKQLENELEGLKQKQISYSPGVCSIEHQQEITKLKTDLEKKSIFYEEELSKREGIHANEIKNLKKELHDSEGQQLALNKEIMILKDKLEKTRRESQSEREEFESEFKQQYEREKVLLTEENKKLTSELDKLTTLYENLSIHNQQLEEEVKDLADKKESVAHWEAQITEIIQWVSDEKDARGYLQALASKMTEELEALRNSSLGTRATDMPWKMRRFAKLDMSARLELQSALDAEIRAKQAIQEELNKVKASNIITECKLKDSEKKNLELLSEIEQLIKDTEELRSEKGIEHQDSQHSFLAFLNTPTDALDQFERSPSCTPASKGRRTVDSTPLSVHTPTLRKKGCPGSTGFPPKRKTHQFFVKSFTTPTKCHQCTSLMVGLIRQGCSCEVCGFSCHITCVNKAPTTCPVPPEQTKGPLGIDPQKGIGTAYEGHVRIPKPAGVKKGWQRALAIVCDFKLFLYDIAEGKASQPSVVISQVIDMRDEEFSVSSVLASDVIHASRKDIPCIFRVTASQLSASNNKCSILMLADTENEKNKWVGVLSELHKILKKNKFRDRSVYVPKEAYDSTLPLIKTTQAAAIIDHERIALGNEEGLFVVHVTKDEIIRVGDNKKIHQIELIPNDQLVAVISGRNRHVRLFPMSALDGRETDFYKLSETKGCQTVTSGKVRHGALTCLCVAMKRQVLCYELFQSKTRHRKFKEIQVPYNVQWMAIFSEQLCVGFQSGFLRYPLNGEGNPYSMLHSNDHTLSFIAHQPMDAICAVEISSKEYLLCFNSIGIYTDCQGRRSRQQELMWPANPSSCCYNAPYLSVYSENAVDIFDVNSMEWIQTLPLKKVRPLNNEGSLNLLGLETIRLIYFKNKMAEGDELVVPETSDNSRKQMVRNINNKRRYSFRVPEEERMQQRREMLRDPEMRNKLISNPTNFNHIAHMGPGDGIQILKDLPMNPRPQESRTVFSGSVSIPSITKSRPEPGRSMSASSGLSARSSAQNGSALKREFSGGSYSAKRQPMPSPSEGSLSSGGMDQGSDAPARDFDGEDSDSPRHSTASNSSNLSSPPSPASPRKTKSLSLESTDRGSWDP
For assay [12] the target is unchanged. As to conditions: at 1 µM.
Assay [13] has as its target Serine/threonine-protein kinase MRCK beta (Homo sapiens) (UniProt Q9Y5S2). As to conditions: at 0.1 µM.
Assay [14] has the same target. As to conditions: at 1 µM.
Assay [15] deals with Ribosomal protein S6 kinase alpha-5 (Homo sapiens) (UniProt O75582). As to conditions: at 0.1 µM.
Assay [16] shares this target. To be noted: at 1 µM.
For assay [17], the target named is Ribosomal protein S6 kinase alpha-4 (Homo sapiens) (UniProt O75676). To be noted: at 0.1 µM.
For assay [18] the target is unchanged. As to conditions: at 1 µM.
Assay [19] addresses Ribosomal protein S6 kinase beta-1 (Homo sapiens) (UniProt P23443). To be noted: at 0.1 µM.
Assay [20] shares this target. As to conditions: at 1 µM.

Chain of Ribosomal protein S6 kinase beta-1 (Homo sapiens) (P23443 whole entry, looked up): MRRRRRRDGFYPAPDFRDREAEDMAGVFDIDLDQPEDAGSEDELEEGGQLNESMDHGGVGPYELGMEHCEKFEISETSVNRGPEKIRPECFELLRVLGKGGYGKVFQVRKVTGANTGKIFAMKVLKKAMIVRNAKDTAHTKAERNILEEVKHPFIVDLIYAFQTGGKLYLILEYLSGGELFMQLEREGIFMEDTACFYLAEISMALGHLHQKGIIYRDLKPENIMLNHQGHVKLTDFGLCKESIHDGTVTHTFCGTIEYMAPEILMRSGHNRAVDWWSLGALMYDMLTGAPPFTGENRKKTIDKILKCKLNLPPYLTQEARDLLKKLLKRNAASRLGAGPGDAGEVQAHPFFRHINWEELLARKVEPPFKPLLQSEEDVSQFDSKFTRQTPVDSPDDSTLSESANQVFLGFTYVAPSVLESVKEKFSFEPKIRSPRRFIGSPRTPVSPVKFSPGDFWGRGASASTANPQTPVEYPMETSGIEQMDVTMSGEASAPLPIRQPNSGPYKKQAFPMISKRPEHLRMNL
Chain of RAC-gamma serine/threonine-protein kinase (Homo sapiens) (Q9Y243 whole entry): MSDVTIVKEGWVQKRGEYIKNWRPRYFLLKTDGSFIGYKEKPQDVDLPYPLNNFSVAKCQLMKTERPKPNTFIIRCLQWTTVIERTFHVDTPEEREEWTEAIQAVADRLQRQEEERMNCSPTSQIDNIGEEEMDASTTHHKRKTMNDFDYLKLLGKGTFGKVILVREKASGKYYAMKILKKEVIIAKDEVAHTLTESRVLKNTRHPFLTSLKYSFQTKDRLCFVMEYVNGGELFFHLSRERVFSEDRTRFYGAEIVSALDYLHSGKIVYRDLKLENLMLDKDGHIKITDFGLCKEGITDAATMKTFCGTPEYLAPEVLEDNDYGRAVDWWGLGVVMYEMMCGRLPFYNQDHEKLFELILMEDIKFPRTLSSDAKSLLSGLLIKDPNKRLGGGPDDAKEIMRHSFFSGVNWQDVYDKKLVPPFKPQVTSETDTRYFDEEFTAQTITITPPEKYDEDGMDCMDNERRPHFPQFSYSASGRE
Chain of Serine/threonine-protein kinase MRCK beta (Homo sapiens) (Q9Y5S2 whole entry): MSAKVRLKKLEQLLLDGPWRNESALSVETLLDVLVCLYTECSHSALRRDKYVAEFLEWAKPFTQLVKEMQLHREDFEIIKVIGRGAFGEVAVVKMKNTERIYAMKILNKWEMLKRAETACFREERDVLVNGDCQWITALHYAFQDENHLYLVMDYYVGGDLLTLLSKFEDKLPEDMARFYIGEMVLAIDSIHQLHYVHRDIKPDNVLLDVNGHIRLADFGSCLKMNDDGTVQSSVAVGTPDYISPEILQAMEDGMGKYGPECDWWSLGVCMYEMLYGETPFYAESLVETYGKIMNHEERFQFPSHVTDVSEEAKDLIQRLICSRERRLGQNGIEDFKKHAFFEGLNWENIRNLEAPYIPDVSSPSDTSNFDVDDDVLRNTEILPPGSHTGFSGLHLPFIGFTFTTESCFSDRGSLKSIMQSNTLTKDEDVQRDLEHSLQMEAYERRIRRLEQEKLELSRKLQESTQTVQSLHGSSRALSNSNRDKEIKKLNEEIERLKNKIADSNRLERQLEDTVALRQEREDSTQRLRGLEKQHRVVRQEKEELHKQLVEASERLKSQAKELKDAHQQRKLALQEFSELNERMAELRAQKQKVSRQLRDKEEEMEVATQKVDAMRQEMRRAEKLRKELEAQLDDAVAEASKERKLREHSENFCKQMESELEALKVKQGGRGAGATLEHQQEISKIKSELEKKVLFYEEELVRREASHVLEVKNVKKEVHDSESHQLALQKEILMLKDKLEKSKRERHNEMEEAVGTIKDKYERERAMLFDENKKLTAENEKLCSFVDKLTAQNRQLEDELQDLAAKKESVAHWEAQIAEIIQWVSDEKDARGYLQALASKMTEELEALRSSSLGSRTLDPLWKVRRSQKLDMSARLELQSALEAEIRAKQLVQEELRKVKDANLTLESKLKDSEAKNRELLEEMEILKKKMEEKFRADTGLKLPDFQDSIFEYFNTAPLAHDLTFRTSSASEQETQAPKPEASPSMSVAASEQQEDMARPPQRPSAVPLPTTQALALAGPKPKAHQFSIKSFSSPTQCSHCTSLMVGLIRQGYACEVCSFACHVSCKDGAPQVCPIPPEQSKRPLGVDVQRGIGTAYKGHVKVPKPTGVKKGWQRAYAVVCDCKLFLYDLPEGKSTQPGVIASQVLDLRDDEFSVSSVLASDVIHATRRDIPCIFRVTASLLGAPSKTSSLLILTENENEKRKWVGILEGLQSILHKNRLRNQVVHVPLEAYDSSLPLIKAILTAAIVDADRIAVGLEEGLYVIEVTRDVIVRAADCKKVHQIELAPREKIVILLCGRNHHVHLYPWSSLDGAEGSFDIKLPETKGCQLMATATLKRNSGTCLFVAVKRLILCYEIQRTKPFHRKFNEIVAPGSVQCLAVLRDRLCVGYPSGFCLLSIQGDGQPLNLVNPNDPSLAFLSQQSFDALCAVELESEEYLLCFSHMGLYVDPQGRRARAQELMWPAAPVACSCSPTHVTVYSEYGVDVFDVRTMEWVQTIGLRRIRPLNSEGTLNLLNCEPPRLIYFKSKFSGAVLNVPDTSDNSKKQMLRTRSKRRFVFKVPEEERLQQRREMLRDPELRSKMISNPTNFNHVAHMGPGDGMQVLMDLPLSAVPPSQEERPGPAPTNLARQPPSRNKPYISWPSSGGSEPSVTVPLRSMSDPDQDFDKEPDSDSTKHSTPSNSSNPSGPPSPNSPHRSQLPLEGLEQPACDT
Chain of RAC-alpha serine/threonine-protein kinase (Homo sapiens) (P31749 whole entry): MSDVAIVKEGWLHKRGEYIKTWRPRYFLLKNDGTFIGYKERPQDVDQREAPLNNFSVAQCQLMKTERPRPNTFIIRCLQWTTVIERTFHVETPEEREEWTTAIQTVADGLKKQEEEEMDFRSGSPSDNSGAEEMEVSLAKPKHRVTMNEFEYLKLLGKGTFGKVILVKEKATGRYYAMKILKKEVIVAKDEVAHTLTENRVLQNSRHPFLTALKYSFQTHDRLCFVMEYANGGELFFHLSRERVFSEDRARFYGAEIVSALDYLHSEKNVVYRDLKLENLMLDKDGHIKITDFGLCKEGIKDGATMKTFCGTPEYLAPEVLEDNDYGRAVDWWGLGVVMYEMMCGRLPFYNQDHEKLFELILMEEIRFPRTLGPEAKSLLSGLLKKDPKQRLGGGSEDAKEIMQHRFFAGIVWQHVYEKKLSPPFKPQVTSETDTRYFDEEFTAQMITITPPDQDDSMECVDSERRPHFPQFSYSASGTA

What is called inhibition is the change of the read-out against control, counted positive when it falls. Regarding `CCN(CC)Cc1ccc(Nc2nccc(-c3cnn4ncccc34)n2)cc1`, the inhibition in assay [1] is -2.02%; in assay [2], -1.93%; in assay [3], -2.76%; in assay [4] it was -2.22%; in [5] it was -1.29%; in assay [6], -1.26%. In addition, the inhibition was determined as 2.33% in assay [7]; 1.08% in assay [8]; 10.6% in assay [9]; 3.71% in assay [10]; 2.38% in assay [11]; 4.32% in [12]. Moreover, the inhibition in assay [13] was found to be 0.71%; in assay [14], 4.53%; in assay [15] it was 0.66%; in assay [16], 2.51%; in assay [17], 2.43%; in assay [18] it was 7.32%. Besides, the inhibition in assay [19] was 1.81%; in assay [20], 7.85%.
In the case of `NC(=O)c1cc(-c2ccc(F)cc2)cc(-c2ccncc2)c1N`, the inhibition in [1] was determined as 0.92%; in assay [2] it was 1.2%; in [3], 1.95%; in [4] it was 2.01%; in assay [5] it was 2.01%; in [6] it was 4.31%. In addition, the inhibition in [7] is 5.99%; in assay [8], 6.88%; in assay [9], 2.49%; in [10], 11.1%; in [11] it was -1.04%; in assay [12], -1.25%. Moreover, the inhibition in [13] was -1.54%; in [14], -2.26%; in assay [15] it was 2.2%; in [16], 1.39%; in assay [17], 2.03%; in assay [18], 2.52%. Also, the figures for the inhibition in [19] and in assay [20] were 1.5% and 2.24%, respectively.
`CN1CCN(CCCNc2nc3ccc(Oc4ccc(NC(=O)Nc5cc(C(F)(F)F)ccc5F)cc4)cc3[nH]2)CC1`: the inhibition is -3.71% in assay [1]; -3.59% in [2]; -3.19% in [3]; -0.85% in [4]; -3.05% in assay [5]; -2.98% in assay [6]. Further, the inhibition was 0.32% in assay [7]; -5.54% in assay [8]; 1.12% in [9]; -3.95% in assay [10]; 1.76% in [11]; -0.74% in [12]. Besides, the inhibition in assay [13] was 2.45%; in assay [14], 2.84%; in [15], 1.13%; in [16] it was -0.08%; in [17], 1.93%; in [18], 2.99%. Besides, the inhibition is 1.14% in assay [19] and 4.19% in assay [20].
On to `COc1ccc2ncn(-c3cc(O[C@H](C)c4ccccc4Cl)c(C(N)=O)s3)c2c1`, for which the inhibition is -3.63% in assay [1]; -2.95% in assay [2]; -2.65% in [3]; -2.8% in assay [4]; -2.12% in assay [5]; -1.2% in assay [6]. Moreover, the inhibition in [7] is -0.3%; in assay [8], 0.35%; in assay [9], 8.25%; in assay [10], 2.33%; in assay [11] it was -0.38%; in [12], 1.13%. Also, the inhibition in assay [13] is 0.7%; in assay [14], 3.24%; in assay [15] it was 2.21%; in assay [16], 1.33%; in [17], 3.9%; in assay [18] it was 2.99%. The inhibition in assay [19] was found to be 0.38%; in [20], 2.8%.
For the compound `NC(=O)c1cc(-c2ccncc2)cc(-c2ccccc2)c1N`, the inhibition in assay [1] came to 0.73%; in assay [2] it was 0.01%; in assay [3], 1.93%; in [4], 2.56%; in assay [5], 0.25%; in assay [6] it was 3.46%. The inhibition was 3.52% in assay [7]; 3.56% in assay [8]; 5.22% in [9]; 9.17% in assay [10]; 0.84% in assay [11]; -0.04% in assay [12]. Moreover, the inhibition in assay [13] is 1.07%; in assay [14] it was 2.4%; in assay [15], -1.53%; in assay [16], 0.93%; in assay [17] it was 2.32%; in assay [18] it was 3.43%. Also, the inhibition in assay [19] is 3.54%; in [20] it was 2.1%.
Take `COc1cc(N2CCN(C(C)C)CC2)ccc1Nc1nc(Nc2ccc(F)cc2C(=O)NC[C@@H](O)CO)c2cc[nH]c2n1`: the inhibition in [1] is -3.58%; in assay [2], -2.63%; in assay [3] it was 0.2%; in assay [4], -1.3%; in assay [5], -2.3%; in assay [6], -1.37%. For the same compound, the inhibition is 9.59% in [7]; 13% in assay [8]; 5.2% in assay [9]; 13.3% in [10]; -0.84% in assay [11]; 3.26% in assay [12]. Moreover, the inhibition in assay [13] is -0.21%; in [14], -1.04%; in assay [15], 2.19%; in assay [16], 2.99%; in assay [17], 3.14%; in assay [18], 4.18%. For the same compound, the inhibition in [19] came out at 1.29%; in assay [20], 2.5%.
As to `O=C1Nc2ccccc2/C1=C/Nc1ccc(-n2cncn2)cc1`, the inhibition was 0.19% in assay [1]; -0.09% in assay [2]; 1.56% in [3]; 0.9% in [4]; 0.39% in [5]; 2.21% in assay [6]. Further, the inhibition in assay [7] is 7.2%; in assay [8], 14.8%; in [9] it was 5.5%; in assay [10], 14.9%; in assay [11], 0.72%; in [12], 3.59%. Further, the inhibition amounted to 0.37% in assay [13]; 1.08% in assay [14]; 5.48% in assay [15]; 8.54% in [16]; 3.95% in [17]; 13.4% in [18]. For the same compound, the inhibition was 2.05% in assay [19] and 9.06% in [20].
